Experimental data reported in PubChem BioAssay AID1159580 (chemical genetic matrix, 2015).
Where “and” joins values, the source holds several entries; their conditions need not be identical. Identical values can stand only once. Among all 5,500 compounds or so, about 2,000 (36%) were called active. Not shown: some 18% with an inconclusive outcome. No stated cut-off is given here; in the data, active means normalized growth mostly below about 0.91 (no sharp cut-off); inconclusive means no clear call, values can overlap the other calls; inactive means mostly above about 0.92. This is one part of the list.

Test: chemical genetic growth profiling, strain panel (AID 1159580);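 further: tested at 20 µM; growth read once vehicle control cultures reached saturation at 30 °C; 1 = growth at the plate median or of vehicle wells; lower values mean less growth of the strain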
Conditions: S. cerevisiae deletion strains, growth OD

Measured: normalized growth

CCCC1O[C@@H]2CC3C4CCC5=CC(=O)C=CC5(C)C4[C@@H](O)CC3(C)[C@]2(C(=O)CO)O1 (stereo partly specified)
inactive: locus YAL013W, strain DEP1, hits give low values 1 | locus YAL021C, strain ccr4, hits give low values 1.01 | locus YAL026C, strain drs2, hits give low values 1.01 | locus YAL030W, strain snc1, hits give low values 1.01 | locus YBL061C, strain skt5, hits give low values 1 | locus YBR009C, strain hhf1, hits give low values 0.995 | locus YBR021W, strain FUR4, hits give low values 1 | locus YBR023C, strain chs3, hits give low values 1.02 | locus YBR171W, strain sec66, hits give low values 1.01 | locus YBR229C, strain ROT2, hits give low values 1 | locus YBR231C, strain swc5, hits give low values 1 | locus YBR279W, strain paf1, hits give low values 1.01 | locus YCL011C, strain gbp2, hits give low values 0.996 | locus YCL016C, strain dcc1, hits give low values 1.01 | locus YCL029C, strain bik1, hits give low values 1.01 | locus YCL069W, strain vba3, hits give low values 1.01 | locus YCR088W, strain abp1, hits give low values 1.01 | locus YDL005C, strain med2, hits give low values 0.985 | locus YDL035C, strain GPR1, hits give low values 0.994 | locus YDL040C, strain nat1, hits give low values 1.01 | locus YDL074C, strain BRE1, hits give low values 1 | locus YDL101C, strain DUN1, hits give low values 1.01 | locus YDL134C, strain PPH21, hits give low values 1 | locus YDL185W, strain tfp1, hits give low values 1.01 | locus YDL192W, strain arf1, hits give low values 1.02 | locus YDR001C, strain nth1, hits give low values 0.993 | locus YDR069C, strain doa4, hits give low values 1 | locus YDR101C, strain arx1, hits give low values 1.01 | locus YDR137W, strain rgp1, hits give low values 0.989 | locus YDR150W, strain NUM1, hits give low values 0.997 | locus YDR159W, strain sac3, hits give low values 0.972 | locus YDR162C, strain NBP2, hits give low values 1 | locus YDR195W, strain ref2 0.971 | locus YDR297W, strain sur2, hits give low values 1.01 | locus YDR318W, strain mcm21, hits give low values 1.03 | locus YDR334W, strain swr1, hits give low values 1.03 | locus YDR335W, strain msn5, hits give low values 1.01 | locus YDR388W, hits give low values 1.02 | locus YDR392W, strain spt3, hits give low values 1.04 | locus YDR502C, strain sam2, hits give low values 1.02 | locus YEL003W, strain gim4, hits give low values 1.02 | locus YEL037C, strain rad23, hits give low values 0.995 | locus YEL061C, strain CIN8 (second series), hits give low values 1.02 | locus YEL061C, strain CIN8, hits give low values 1 | locus YER015W, strain faa2, hits give low values 1.01 | locus YER016W, strain bim1, hits give low values 1 | locus YER110C, hits give low values 1.02 | locus YER111C, strain swi4, hits give low values 1.02 | locus YER155C, strain BEM2 (second series), hits give low values 1.05 | locus YER155C, strain BEM2, hits give low values 0.989 | locus YER167W, strain BCK2, hits give low values 1.01 | locus YFR010W, strain ubp6, hits give low values 0.987 | locus YGL078C, strain dbp3, hits give low values 1.01 | locus YGL086W, strain mad1, hits give low values 1 | locus YGL167C, strain pmr1, hits give low values 1.01 | locus YGL173C, strain kem1, hits give low values 1 | locus YGL227W, strain vid30, hits give low values 1 | locus YGL240W, strain doc1, hits give low values 0.982 | locus YGL248W, strain PDE1, hits give low values 1.01 | locus YGL253W, strain hxk2, hits give low values 1.02 | locus YGR078C, strain PAC10, hits give low values 0.986 | locus YGR135W, strain pre9, hits give low values 0.998 | locus YGR229C, strain SMI1, hits give low values 0.992 | locus YGR252W, strain gcn5, hits give low values 1.06 | locus YHR013C, strain ard1, hits give low values 1.03 | locus YHR027C, strain rpn1, hits give low values 1.01 | locus YHR030C, strain SLT2, hits give low values 1 and 1.02 | locus YHR079C, strain IRE1 (second series), hits give low values 1.01 | locus YHR079C, strain IRE1, hits give low values 1.01 | locus YHR094C, strain hxt1, hits give low values 1.02 | locus YHR129C, strain ARP1, hits give low values 1 | locus YHR142W, strain chs7, hits give low values 1.02 | locus YHR200W, strain rpn10, hits give low values 1.03 | locus YIL066C, strain RNR3, hits give low values 1.01 | locus YIL073C, strain SPO22, hits give low values 1.07 | locus YIL125W, strain kgd1, hits give low values 0.997 | locus YIR030C, strain dcg1, hits give low values 1.02 | locus YJL092W, strain hpr5, hits give low values 1 | locus YJL095W, strain BCK1 (second series), hits give low values 1.01 | locus YJL095W, strain BCK1, hits give low values 0.994 and 1.02 | locus YJL115W, strain asf1, hits give low values 1 | locus YJL129C, strain trk1, hits give low values 0.98 | locus YJL134W, strain LCB3, hits give low values 1 | locus YJL154C, strain vps35, hits give low values 1.01 | locus YJL164C, strain tpk1, hits give low values 1 | locus YJL166W, strain qcr8, hits give low values 1.01 | locus YJL168C, strain set2, hits give low values 1.02 | locus YJL187C, strain SWE1 (second series), hits give low values 1 | locus YJL187C, strain SWE1, hits give low values 1.02 | locus YJR043C, strain POL32, hits give low values 1 | locus YJR066W, strain TOR1, hits give low values 0.978
